According to PubChem BioAssay (NCATS):
Several values for one entry are separate records, joined by “and”; a condition that tells them apart may be missing. Equal values may be shown once. Records with an inconclusive call do not appear. The source holds several records for some structures; these can differ, active in one and inactive in another. Activity calls are given as the source filed them. Unless noted, calls come from the whole dose curve; as a rule, active = well fitted curve in the direction sought with a large enough effect; inconclusive = small, poorly fitted or top-dose-only effect, or another doubt; inactive = no such curve, though single readings can be large; an effect the other way counts as inactive or inconclusive.

Legend:
Tov-21-G = assay: Primary qHTS to identify gynecologic anti-cancer compounds using libraries of approved drugs and bioactive compounds (AID 1345084); conditions: Gynecologic cancer cell panel viability, ATPlite luminescence, 48 h; series mostly up to 57.5 µM; note: % is set by controls: 0 for no effect and ±100 for the full control effect; nearly all actives have a fitted effect of over 55% in size
Summary of the method: (§1)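 Cytotoxicity screen measuring ATP content by luciferase luminescence. Each compound is applied at five concentrations for 48 h at 37 C with 5% CO2.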

Tov112D = assay: as above; conditions: Gynecologic cancer cell panel viability, ATPlite luminescence, 48 h; series mostly up to 57.5 µM
Summary of the method: as §1

[1] = Drug repurposing screens with cells derived from glioblastoma tumor samples (AID 1345199); conditions: GBM patient neurospheres viability, ATP luminescence, 48 h; note: nearly all actives have a fitted effect of over 40% in size; note: potency is the fitted concentration of half-maximal effect; for activity, negative = cell killing: % is set by controls: 0 for no effect and ±100 for the full control effect
Summary of the method: (§2)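 Primary testing used CD133+ neurospheres from four GBM patients, seven concentrations, 48 h exposure and ATP-based viability; confirmation added three slower-growing patient lines.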

astro = assay: as above; conditions: viability, ATP luminescence, 48 h; series mostly up to 45.9 µM
Summary of the method: as §2

[2] = biological target: Nuclear receptor subfamily 1 group I member 2 (Rattus norvegicus) (UniProt Q9R1A7); assay: qHTS assay for small molecule activators of the rat pregnane X receptor (rPXR) signaling pathway (AID 651751; call rule not given here; note: 0% is about no effect); conditions: rPXR reporter cells, luciferase (One-Glo), 24 h
[3] = qHTS assay for small molecule activators of the human pregnane X receptor (PXR) signaling pathway (AID 720659; call rule not given here; note: 0% is about no effect)
[4] = at 45.9 µM (top of the series), tumour line B
[5] = at 46 µM (top of the series), tumour line A
[6] = at 46.1 µM (top of the series), tumour line C
[7] = at 20 µM (top of the series), tumour line C
[8] = at 21.2 µM (top of the series), tumour line B
[9] = at 21.2 µM (top of the series), tumour line D
[10] = at 45.9 µM (top of the series), tumour line D

Chain of Nuclear receptor subfamily 1 group I member 2 (Rattus norvegicus) (Q9R1A7 whole entry, looked up): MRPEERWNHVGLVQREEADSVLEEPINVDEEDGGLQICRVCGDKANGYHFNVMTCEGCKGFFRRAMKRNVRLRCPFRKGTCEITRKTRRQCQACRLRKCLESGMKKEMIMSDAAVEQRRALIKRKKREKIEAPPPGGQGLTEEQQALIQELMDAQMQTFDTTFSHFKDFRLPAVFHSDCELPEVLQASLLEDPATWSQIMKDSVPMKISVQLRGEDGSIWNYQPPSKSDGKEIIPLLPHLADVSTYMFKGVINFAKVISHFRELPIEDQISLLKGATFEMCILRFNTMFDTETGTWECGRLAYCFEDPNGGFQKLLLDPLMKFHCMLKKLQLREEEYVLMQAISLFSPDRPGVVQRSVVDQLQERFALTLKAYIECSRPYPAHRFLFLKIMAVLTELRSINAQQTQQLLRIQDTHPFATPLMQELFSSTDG

O=C1c2c(O)cccc2Cc2cccc(O)c21
inactive: Potency (Tov-21-G) | Potency (Tov112D) | activity, negative = cell killing [1, 4] -7.97% | activity, negative = cell killing [1, 5] -24.5% | activity, negative = cell killing [1, 6] -8.57% | Potency (astro) | max response [2] -0.627% | outcome [3]

CN1CCOC(c2ccccc2)c2ccccc2C1 (configuration not stated)
inactive: Potency (Tov-21-G) | Potency (Tov112D) | activity, negative = cell killing [1, 7] 10.6% | activity, negative = cell killing [1, 8] -10.4% | activity, negative = cell killing [1, 9] -4.89% | Potency (astro)

CCCCOC(=O)c1ccc(O)cc1
inactive: Potency (Tov-21-G) | Potency (Tov112D) | activity, negative = cell killing [1, 4] -17.3% | activity, negative = cell killing [1, 10] -11.1% | activity, negative = cell killing [1, 6] 26.3% | Potency (astro) | max response [2] -8.55% and 2.81%

Nc1nc2c(ncn2CCC(CO)CO)c(=O)[nH]1
inactive: Potency (Tov-21-G) | Potency (Tov112D) | activity, negative = cell killing [1, 4] -8.7% | activity, negative = cell killing [1, 10] 3.63% | activity, negative = cell killing [1, 6] -21.6% | Potency (astro)

CN(C)CCCO[C@@H]1[C@H]2OC(C)(C)O[C@H]2O[C@@H]1C(O)CO (some centres not stated)
inactive: Potency (Tov-21-G) | Potency (Tov112D) | activity, negative = cell killing [1, 4] -1.76% | activity, negative = cell killing [1, 10] -18.3% | activity, negative = cell killing [1, 6] -10.9% | Potency (astro)

CC1(C)[C@@H]2CC[C@@]1(C)C(=O)C2
inactive: Potency (Tov-21-G) | Potency (Tov112D) | activity, negative = cell killing [1, 4] -26.7% | activity, negative = cell killing [1, 10] -2.76% | activity, negative = cell killing [1, 6] -20.2% | Potency (astro) | max response [2] 4.84% | outcome [3]

CCN(CC)CCNC(=O)c1cc(Cl)c(N)cc1OC
inactive: Potency (Tov-21-G) | Potency (Tov112D) | activity, negative = cell killing [1, 4] -15.5% | activity, negative = cell killing [1, 10] -19.3% | activity, negative = cell killing [1, 6] 6.62% | Potency (astro)

COc1ccc2c(c1)C(=O)N(CCc1ccc(S(=O)(=O)NC(=O)NC3CCCCC3)cc1)C(=O)C2(C)C
inactive: Potency (Tov-21-G) | Potency (Tov112D) | activity, negative = cell killing [1, 7] -4.28% | activity, negative = cell killing [1, 8] -10.5% | activity, negative = cell killing [1, 9] -7.62% | Potency (astro)

CC(C)C(=O)c1c(C(C)C)nn2ccccc12
active: Potency ([1]; tumour line A) 8.91 µM
inactive: Potency (Tov-21-G) | Potency (Tov112D) | activity, negative = cell killing [1, 4] -5.19% | activity, negative = cell killing [1, 6] -20.7% | Potency (astro)

O=C(O)Cc1sc(-c2ccccc2)nc1-c1ccc(Cl)cc1
inactive: Potency (Tov-21-G) | Potency (Tov112D) | activity, negative = cell killing [1, 10] -34% and -7.66% | activity, negative = cell killing [1, 5] -38.9% | activity, negative = cell killing [1, 6] -4.36% and -11.1% | Potency (astro)

CC(O)CN(CCN(CC(C)O)CC(C)O)CC(C)O (configuration not stated)
inactive: Potency (Tov-21-G) | Potency (Tov112D) | activity, negative = cell killing [1, 4] -16.3% | activity, negative = cell killing [1, 10] 3.18% | activity, negative = cell killing [1, 5] -27.7% | Potency (astro) | max response [2] -2.51% | outcome [3]

C[C@H]1O[C@H](O[C@H]2[C@H](O)[C@@H](O)[C@@H](O[C@H]3[C@H](O)[C@@H](O)[C@H](O)O[C@@H]3CO)O[C@@H]2CO)[C@H](O)[C@@H](O)[C@@H]1N[C@H]1C=C(CO)[C@@H](O)[C@H](O)[C@H]1O
inactive: Potency (Tov-21-G) | Potency (Tov112D) | activity, negative = cell killing [1, 4] -6.62% | activity, negative = cell killing [1, 10] 5.79% | activity, negative = cell killing [1, 6] -10.2% | Potency (astro)

C[C@]12C[C@H](O)[C@H]3[C@@H](CCC4=CC(=O)CC[C@@]43C)[C@@H]1CC[C@@H]2C(=O)CO
inactive: Potency (Tov-21-G) | Potency (Tov112D) | activity, negative = cell killing [1, 4] -17.6% | activity, negative = cell killing [1, 10] -22.1% | Potency (astro)

O=S(=O)(O)c1cc(I)c(O)c2ncccc12
inactive: Potency (Tov-21-G) | Potency (Tov112D) | activity, negative = cell killing [1, 4] -21.6% | activity, negative = cell killing [1, 10] -2.75% | Potency (astro)

CCCCC(CC)COC(=O)c1ccccc1O (configuration not stated)
inactive: Potency (Tov-21-G) | Potency (Tov112D) | activity, negative = cell killing [1, 4] -9.83% | activity, negative = cell killing [1, 10] -3.06% | activity, negative = cell killing [1, 6] 2.02% | Potency (astro) | max response [2] 2.15% | outcome [3]

CCCCOc1cc(C(=O)OCCN(CC)CC)ccc1N
inactive: Potency (Tov-21-G) | Potency (Tov112D) | activity, negative = cell killing [1, 7] -6.35% | activity, negative = cell killing [1, 8] -29.6% | Potency (astro)
active: Potency ([1]; tumour line A) 11.2 µM

CN1CCCCC1CCN1c2ccccc2Sc2ccc(S(C)=O)cc21 (configuration not stated)
inactive: Potency (Tov-21-G) | Potency (Tov112D) | activity, negative = cell killing [1, 4] -8.07% | activity, negative = cell killing [1, 6] -16.7% and 11.5% | Potency (astro)

CC12CCC(CC1)C(C)(C)O2
inactive: Potency (Tov-21-G) | Potency (Tov112D) | activity, negative = cell killing [1, 4] -7.94% | activity, negative = cell killing [1, 10] 5.35% | activity, negative = cell killing [1, 6] -12.5% | Potency (astro) | max response [2] 2.12% | outcome [3]

C[C@]12CC[C@@H]3c4ccc(O)cc4CC[C@H]3[C@@H]1CCC2=O
inactive: Potency (Tov-21-G) | Potency (Tov112D) | activity, negative = cell killing [1, 4] -16.5% | activity, negative = cell killing [1, 10] -20.7% | activity, negative = cell killing [1, 6] -9.33% | Potency (astro) | max response [2] 1.32%

COC(=O)[C@H]1[C@H]2C[C@@H]3c4[nH]c5cc(OC)ccc5c4CCN3C[C@H]2C[C@@H](OC(=O)COc2ccc(OC)cc2)[C@@H]1OC
active: Potency ([1]; tumour line A) 11.2 µM
inactive: Potency (Tov-21-G) | Potency (Tov112D) | activity, negative = cell killing [1, 4] -20.4% | Potency (astro)

CC(COc1ccccc1)NC(C)C(O)c1ccc(O)cc1 (configuration not stated)
inactive: Potency (Tov-21-G) | Potency (Tov112D) | activity, negative = cell killing [1, 7] -3.58% | activity, negative = cell killing [1, 8] -2.68% | activity, negative = cell killing [1, 9] -14.2% | Potency (astro)

Cc1cc(CC(=O)O)n(C)c1C(=O)c1ccc(Cl)cc1
inactive: Potency (Tov-21-G) | Potency (Tov112D) | activity, negative = cell killing [1, 4] -19.5% and -0.106% | activity, negative = cell killing [1, 10] -15.6% and -2.2% | activity, negative = cell killing [1, 6] -19.2% and -21.6% | Potency (astro) | max response [2] -6.77% | outcome [3]

CCOC(CN1CCN(CC(C)C(=O)c2ccccc2)CC1)c1ccccc1 (configuration not stated)
inactive: Potency (Tov-21-G) | Potency (Tov112D) | activity, negative = cell killing [1, 4] -10.2% | Potency (astro)
active: Potency ([1]; tumour line A) 12.6 µM
